APEX1 inh: inhibitors of human APE1 endonuclease. P27695. recombinant APE1, TAMRA/BHQ-2 abasic DNA cleavage fluorescence. Potency, µM (highest dose often 65.8 µM), most hits filed as inhibitors. actives 0.35% (n = 350,000); note: nearly all actives have a fitted effect of over 55% in size
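Measures dequenching upon AP-site incision of a 5'-TAMRA/3'-BHQ-2 THF-containing duplex, 50 nM; human APE1 0.75 nM after 15 min room-temperature exposure to compound; kinetic three-point read at one-minute spacing.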
RECQ1 helicase: RECQ1 (human) helicase inhibition. actives 0.54% (n = 240,000). RECQ1 DNA unwinding, red fluorescence kinetic read. Potency, µM (highest dose often 57.3 µM), usual class: inhibitors. AID 2549; note: nearly all actives have a fitted effect of over 30% in size
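50 nM RECQ1T1 preincubated 15 min with compound in Tris pH 8.0 buffer with MgCl2, DTT, Tween-20 and 2.5 ug/ml poly(dI-dC); started with 200 nM TAMRA/BHQ-2 forked duplex and 2 mM ATP. Unwinding read as fluorescence (525/598 nm), two reads 2 h apart.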
TDP1 block: TDP1 (human) enzyme inhibition | actives 0.28% (n = 350,000) | recombinant TDP1, AlphaScreen DNA substrate cleavage | Potency, µM (top dose mostly 130 µM), hits mostly inhibitors | Q9NUW8 | AID 485290; note: nearly all actives have a fitted effect of over 40% in size
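Tdp1 1 nM final; 15 min RT w/ cpd; substrate 15 nM, 5 min; beads 10 ug/ml, 10 min; AlphaScreen read. Neg ctrl: no enzyme.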
Tb PGK inh: blocks T. brucei phosphoglycerate kinase. PGK/GAPDH coupled, Kinase-Glo luminescence, 60 min. Potency, µM (doses to about 57.5 µM), most hits filed as inhibitors. actives 0.043% (n = 380,000). AID 602233; note: nearly all actives have a fitted effect of over 60% in size
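Recombinant glycosomal PGK reaction used 1,3-bisphosphoglycerate generated in-well by GAPDH (100nM final) in 100mM TEA pH 7.6, 5mM MgCl2, 0.01% Tween-20. After 60 minutes at room temperature, ATP was read by Kinase-Glo Plus luminescence end-point.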
BLM inh: inhibitors of human Bloom syndrome helicase BLM; actives 0.2% (n = 350,000); recombinant BLM DNA unwinding, fluorescence dequenching; AID 2528; P54132; Potency, µM (doses to about 56.1 µM), most hits filed as inhibitors; note: nearly all actives have a fitted effect of over 35% in size
GLS inhibitor: inhibitors of human glutaminase (GLS); actives 0.21% (n = 410,000); O94925; GLS enzymatic activity, qHTS titration; AID 624170; Potency, µM (highest dose often 45.5 µM), hits mostly inhibitors
Target sequence (O94925 whole entry, looked up): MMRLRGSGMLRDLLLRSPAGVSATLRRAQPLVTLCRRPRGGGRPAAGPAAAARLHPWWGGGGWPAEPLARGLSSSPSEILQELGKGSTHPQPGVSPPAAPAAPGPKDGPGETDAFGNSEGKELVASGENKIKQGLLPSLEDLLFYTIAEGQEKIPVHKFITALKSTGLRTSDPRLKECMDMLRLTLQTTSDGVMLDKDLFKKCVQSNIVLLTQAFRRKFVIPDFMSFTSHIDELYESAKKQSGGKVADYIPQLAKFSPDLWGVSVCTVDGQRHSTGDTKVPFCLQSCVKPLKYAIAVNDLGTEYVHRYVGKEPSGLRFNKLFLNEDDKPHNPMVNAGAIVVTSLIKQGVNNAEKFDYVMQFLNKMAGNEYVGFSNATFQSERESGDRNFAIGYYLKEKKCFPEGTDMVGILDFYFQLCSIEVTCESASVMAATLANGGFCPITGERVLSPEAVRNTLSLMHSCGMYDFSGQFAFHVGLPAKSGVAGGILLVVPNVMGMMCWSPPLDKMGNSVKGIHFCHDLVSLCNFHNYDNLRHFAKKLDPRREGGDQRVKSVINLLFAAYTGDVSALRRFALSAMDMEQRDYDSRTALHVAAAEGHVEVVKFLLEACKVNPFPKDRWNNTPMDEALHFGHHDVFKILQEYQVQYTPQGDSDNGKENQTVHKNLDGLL
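Enzyme dispensed in phosphate buffer (45 mM, pH 8.2, 0.02% Tween-20), compounds pinned in, then 1 mM L-glutamine solution and the glutamate oxidase–HRP–Amplex Red mix added; fluorescence read immediately and again after 30 min at room temperature.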
GLS hit conf: confirmation of human glutaminase inhibitors | shares compounds with GLS inhibitor | biochemical glutaminase enzyme inhibition assay | Potency, µM (series often up to 46.1 µM), hits mostly inhibitors | 35 tested, under 10 active | AID 624261; calls by dose curve
HRP GOx counter: coupled enzyme interference in glutaminase inhibitor counterscreen | 35 tested, under 10 active | shares compounds with GLS inhibitor | HRP/glutamate oxidase coupled Amplex Red fluorescence counterscreen | activity change, negative = inhibition, % at 46.1 µM
GLS HEK tox: counter-screen for glutaminase inhibitors: HEK-293 cytotoxicity; shares compounds with GLS inhibitor; HEK-293 viability, CellTiter-Glo luminescence, 24 h; activity change, negative = cytotoxicity, % at 46.1 µM; 35 tested, under 10 active
Each line names hits and unclear results; the compound was inactive in the other large screens (follow-up assays come after a bar, where shown); ! = not confirmed by another sample. Sampled rows, rich in hits. Any-hit rate of the full collection: about 0.85%. Unless noted, calls come from the whole dose curve; as a rule, active = well fitted curve in the direction sought with a large enough effect; inconclusive = small, poorly fitted or top-dose-only effect, or another doubt; inactive = no such curve, though single readings can be large; an effect the other way counts as inactive or inconclusive.

COc1ccc(C2NC(=O)c3ccccc3N2)cc1COc1ccc(NC(C)=O)cc1 (configuration not stated)	none (no result: APEX1 inh, RECQ1 helicase, Tb PGK inh, BLM inh, GLS inhibitor)
COc1ccc(NS(=O)(=O)c2ccc3c(c2)[C@H]2C=CC[C@H]2[C@@H](c2ccc(C(=O)O)cc2)N3)cc1	Tb PGK inh 28µM!, GLS inhibitor 10µM (no result: RECQ1 helicase, TDP1 block) | GLS hit conf 3.3µM | HRP GOx counter inactive | GLS HEK tox inactive
CCC(C)NC(=O)c1cccc(OCc2c(C)noc2C)c1 (configuration not stated)	none
COc1ccc(NS(=O)(=O)c2cc(N)ccc2N2CCCC2)cc1	GLS inhibitor inconclusive (no result: RECQ1 helicase, BLM inh) | GLS hit conf inactive | HRP GOx counter inconclusive | GLS HEK tox inactive
O=C(O)C(=O)Nc1cccc(C2=NN=N[N]2)c1	none (no result: APEX1 inh, RECQ1 helicase, TDP1 block, Tb PGK inh, BLM inh)
COc1ccc(-c2nc3ccccc3c(=O)n2Cc2ccccc2)cc1OCc1ccc(NC(C)=O)cc1	none (no result: APEX1 inh, RECQ1 helicase, Tb PGK inh, BLM inh, GLS inhibitor)
CC(=O)Nc1ccc(/C(C)=N/Nc2nc(Nc3ccccc3)nc(N3CCOCC3)n2)cc1	none
Cc1ccc(C)c(S(=O)(=O)Nc2ccc3oc(C)c(C(=O)O)c3c2)c1	APEX1 inh 13µM, Tb PGK inh inconclusive, GLS inhibitor 13µM (no result: RECQ1 helicase, TDP1 block) | GLS hit conf inconclusive | HRP GOx counter inactive | GLS HEK tox inactive
COC/C=C/C1=CC2=CC(=O)C(C)(OC(=O)c3cccs3)C(=O)C2=CO1 (configuration not stated)	none (no result: Tb PGK inh, GLS inhibitor)
NNC(=O)c1cc2ccccc2cc1NS(=O)(=O)c1ccccc1	GLS inhibitor inconclusive (no result: RECQ1 helicase, TDP1 block) | GLS hit conf inactive | HRP GOx counter inactive | GLS HEK tox inactive
COc1ccccc1NS(=O)(=O)c1ccc(O)c(NC(=S)NCC2CCCO2)c1 (configuration not stated)	GLS inhibitor inconclusive | GLS hit conf inactive | HRP GOx counter inactive | GLS HEK tox inactive
O=C(O)c1ccc(S(=O)(=O)Nc2ccc(O)c(Sc3nc4ccccc4s3)c2)cc1	GLS inhibitor inconclusive | GLS hit conf inconclusive | HRP GOx counter inconclusive | GLS HEK tox inactive
COc1ccccc1NS(=O)(=O)c1cc(NC(=O)c2cc[n+]([O-])cc2)ccc1N1CCCC1	APEX1 inh inconclusive, GLS inhibitor 11µM | GLS hit conf inactive | HRP GOx counter inactive | GLS HEK tox inactive
O=C(O)/C=C/c1ccc(S(=O)(=O)Nc2ccc3[nH]c(=O)[nH]c3c2)cc1	GLS inhibitor inconclusive (no result: RECQ1 helicase) | GLS hit conf inactive | HRP GOx counter inactive | GLS HEK tox inactive
CCn1c(=S)[nH]c2scc(-c3cccs3)c2c1=O	none
O=C1CCCC2=C1C1(CCCC1)N=C(Nc1nc3cc(Br)ccc3o1)N2	none (no result: APEX1 inh, RECQ1 helicase, Tb PGK inh, BLM inh, GLS inhibitor)

Source: PubChem BioAssay
